From PubChem BioAssay (NCATS)
Records with an inconclusive call do not appear. Calls of active or inactive are those of the source. Calls come from the whole dose curve.

target: Peroxisome proliferator-activated receptor delta (Homo sapiens) (UniProt Q03181); test: qHTS assay for small molecule agonists of peroxisome proliferator-activated receptor delta signaling (AID 588534); details: HEK293T PPARdelta-UAS-bla, beta-lactamase ratio, 18 h; series mostly up to 76.7 µM
Method in brief: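 Cells carrying a PPAR-delta beta-lactamase reporter were treated with compounds for 18 h at 37 °C in agonist mode. CCF4 fluorescence was read after 2 h; EC50 and efficacy from Hill fits.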

Sequence of Peroxisome proliferator-activated receptor delta (Homo sapiens) (Q03181 whole entry, looked up): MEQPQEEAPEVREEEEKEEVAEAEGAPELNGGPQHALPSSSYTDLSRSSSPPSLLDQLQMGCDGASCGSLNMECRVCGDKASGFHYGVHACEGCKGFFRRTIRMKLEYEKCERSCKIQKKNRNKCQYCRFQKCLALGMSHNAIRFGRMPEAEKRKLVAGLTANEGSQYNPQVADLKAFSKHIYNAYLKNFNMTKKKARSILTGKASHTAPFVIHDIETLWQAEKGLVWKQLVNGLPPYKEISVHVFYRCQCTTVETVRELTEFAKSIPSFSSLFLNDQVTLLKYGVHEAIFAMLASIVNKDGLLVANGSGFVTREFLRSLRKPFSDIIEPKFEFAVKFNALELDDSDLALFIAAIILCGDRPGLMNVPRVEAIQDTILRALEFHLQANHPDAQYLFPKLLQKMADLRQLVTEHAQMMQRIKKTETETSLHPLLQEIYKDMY

outcome, inactive:
O=[N+]([O-])c1cc(N(CCO)CCO)ccc1NCCO
C=C(C)C(=O)OCCC[Si](Cl)(Cl)Cl
CCCCOCCOCCOCCO
CC(=O)OC1CCC(C(C)(C)C)CC1 (stereo not drawn)
Cc1c(N)cccc1[N+](=O)[O-]
O=[N+]([O-])c1cccc(I)c1
O=Cc1ccc(Cl)c(Cl)c1
CC1CCC(C(C)C)C(O)C1 (stereo not drawn)
